Compound activity from PubChem.
Most compounds without a hit are left out; they make up all but 2.8% or so of the library.
PP1 counter – PP1-alpha phosphatase inhibitors, primary screen, counter-screen for PP5 inhibitor project, biochemical, fluorescence, OMFP substrate, single point; Serine/threonine-protein phosphatase PP1-alpha catalytic subunit (Homo sapiens), P62136; purified PP1alpha; inhibition, % at 6.7 µM; actives 0.9% (n = 320,000);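 active = inhibition above the mean inhibition of all tested compounds plus 3 SD, computed separately for each screening campaign, cut at about 15% in these data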
JMJD2C inh – inhibitors of GASC-1 histone demethylase, primary screen, biochemical, fluorescence, DELFIA europium. GST-JMJD2C(1-420) H3K9me3 demethylation. inhibition, % at 2.35 µM. actives 0.069% (n = 330,000). AID 2099, 2009;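 active = more than half of a compound's replicate wells show inhibition beyond 50%, single wells judged on their own value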;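 note: signal counts dimethyl H3K9 product captured on neutravidin plate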
PG9 Ab binder – binders of HIV-1 gp120 antibody PG9, primary screen, biochemical, TR-FRET; inhibition, % at 6.7 µM; actives 0.43% (n = 360,000); TR-FRET gp120-PG9 antibody binding; HIV-1 gp120 / PG9 antibody interaction; in the data active = inhibition above about 8.5%
NR1D1 modulator – modulators of Rev-erb alpha DNA binding, primary screen, biochemical, FITC-DNA, fluorescence polarization, uHTS | Nuclear receptor subfamily 1 group D member 1 (Homo sapiens), P20393 | Rev-erbα–FITC-DNA binding, 90 min | activity, % at 10 µM | actives 0.79% (n = 370,000);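 active = activity above about 14%, limit read from the data; passing the limit was not always enough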
Target sequence (P20393 whole entry, looked up): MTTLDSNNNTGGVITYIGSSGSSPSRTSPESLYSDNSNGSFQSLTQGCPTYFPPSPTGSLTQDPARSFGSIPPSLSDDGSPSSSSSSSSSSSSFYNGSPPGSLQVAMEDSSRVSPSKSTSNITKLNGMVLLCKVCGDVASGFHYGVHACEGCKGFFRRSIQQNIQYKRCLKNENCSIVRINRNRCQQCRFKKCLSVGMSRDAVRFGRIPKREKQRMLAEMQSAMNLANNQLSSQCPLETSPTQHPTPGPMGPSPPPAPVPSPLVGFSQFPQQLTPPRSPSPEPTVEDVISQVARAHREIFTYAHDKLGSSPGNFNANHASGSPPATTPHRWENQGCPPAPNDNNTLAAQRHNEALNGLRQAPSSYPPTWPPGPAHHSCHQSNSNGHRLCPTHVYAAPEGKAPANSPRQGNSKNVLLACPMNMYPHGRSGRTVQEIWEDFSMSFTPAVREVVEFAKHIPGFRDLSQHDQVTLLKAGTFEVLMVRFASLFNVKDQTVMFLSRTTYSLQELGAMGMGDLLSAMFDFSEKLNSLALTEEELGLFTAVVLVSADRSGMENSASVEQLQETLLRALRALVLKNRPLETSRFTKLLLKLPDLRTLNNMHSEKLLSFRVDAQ
proKLK7 act – proKLK7 zymogen activators, primary screen, biochemical, fluorescence intensity | actives 0.9% (n = 370,000) | purified proKLK7, EDANS-DABCYL substrate fluorescence; 100% is mature enzyme control, 0% vehicle | activation, % at 7 µM | Kallikrein-7 (Homo sapiens), P49862;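 active = activation above the mean of all tested compounds plus 3 SD, computed per campaign excluding outliers beyond control limits, cut at about 13% in these data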
PP5 primary – PP5 phosphatase inhibitors, primary screen, biochemical, fluorescence; Serine/threonine-protein phosphatase 5 (Homo sapiens), P53041; purified PP5c, OMFP substrate fluorescence; inhibition, % at 6.7 µM; actives 0.18% (n = 320,000);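 active = inhibition above the campaign's mean inhibition across all tested compounds plus 3 SD, cut at about 9.5% in these data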
Rev-erbA confirm – modulators of Rev-erb alpha DNA binding, confirmation, biochemical, FITC-DNA, fluorescence polarization, single point | shares compounds with NR1D1 modulator | 90 min | activation, % at 25 µM | actives 61% (n = 3,000) | AID 1259319, 2017;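 active = activation at or above a set limit, or at least 3 SD above the negative control mean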
RORg DNA counter – modulation of RORgamma DNA binding, dose response, counter-screen for Rev-erb alpha modulator project, biochemical, fluorescence polarization, FITC-DNA. shares compounds with NR1D1 modulator. purified RORgamma protein-FITC-DNA binding. IC50, µM. actives 8% (n = 910). AID 1259320, 2017;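 active = Compounds whose fitted half-maximal concentration for disrupting protein-DNA binding is below 10 micromolar; the record names Rev-erb in its text, so the target is in doubt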
Numbers stand for hits; . = inactive; / = no result shown; ! = not active in a repeat.

SMILES	PP1 counter	JMJD2C inh	PG9 Ab binder	NR1D1 modulator	proKLK7 act	PP5 primary	Rev-erbA confirm	others
CC(C)c1ccc(NC2CCCN(C(=O)c3ccnn3C)C2)cc1 (centres undefined)	.	.	.	.	.	.	/
COc1ccc(-c2ccc3c(n2)CCCN3S(=O)(=O)c2cccs2)cc1	/	/	.	.	.	/	/
Cn1c(=O)c(Nc2ccc(Cl)cc2)c2c3c(cccc31)C(=O)c1ccccc1-2	.	.	.	24	.	.	.
O=C(O)[C@H]1O[C@H](O)[C@H](O)[C@@H](O)[C@@H]1O	/	/	/	.	/	/	/
OCc1nc2nc(Cl)c(Cl)nc2[nH]1	.	.	.	.	.	.	/
CCOC(=O)c1sc(NC(=O)c2ccc(Cl)s2)cc1C	.	.	.	15.6	.	.	11.5
Cc1cccc(CSc2nc3ccncc3n2CC(=O)Nc2cc(C)cc(C)c2)c1	.	.	.	29	.	.	13
Cc1cc(=O)n2c(sc3ccccc32)c1C#N	.	.	.	38.8	.	.	20.7
CN1CC=C(c2ccc(C(F)(F)F)cc2)N(c2ccc(Br)cc2)C1=O	/	/	/	.	.	/	/
CCCCOCC1CN(CCCC)S(=O)(=O)c2c(cccc2N2CCCCC2)O1 (centres undefined)	/	/	.	.	.	/	/
C[C@@H]1CN(C(=O)OC(C)(C)C)CCN1c1ccc(N2CCN(Cc3ccccc3)[C@@H](C)C2)c(C#N)c1	/	/	.	.	.	/	/
Cc1ccc(CNc2nc3ccccc3n3nnnc23)cc1	.	.	.	115	.	.	71	RORg DNA counter=.
COC(=O)[C@]1(CNC(=O)NCCc2ccc(OC)c(OC)c2)CC(=O)N(C)[C@@H]1c1ccccc1	/	/	/	.	.	/	/
COC(=O)[C@]12C[C@H](CC(=O)N3CCC(c4ccccc4)CC3)C(=O)N(Cc3ccc(Cl)cc3Cl)C1=C[C@H](COCc1ccccc1)O[C@@H]2C	/	/	/	.	.	/	/
COc1ccc(/C=N\NC(=O)c2ccccc2[N+](=O)[O-])cc1COc1c(F)c(F)c(F)c(F)c1F	.	.	.	19.8	.	.	.
Cn1c(N)c(C(=O)COC(=O)C2(c3ccccc3F)CCCC2)c(=O)n(C)c1=O	.	.	.	19	.	.	.
O=C(Cc1sc(-c2ccccc2)nc1-c1ccccc1)Nc1ccc(Cl)cc1	.	.	.	25	.	.	33	RORg DNA counter=.
COCCN1C=C2C(=O)C(C)(OC(=O)CCC(=O)OC)C(=O)C(Br)=C2C=C1c1ccc(OC)cc1 (centres undefined)	.	.	/	/	/	.	/
O=C1CCCC2=C1C1(CCCC1)N=C(Nc1nc3ccccc3o1)N2	/	/	.	21!	.	/	.
COc1cccc(N2CCN(CC(=O)NCc3c(F)cccc3F)CC2)c1	/	/	/	.	.	/	/
CCCC[C@H]1C2CC(OC(=O)Nc3cccc(Cl)c3)C(C2)[C@H]2CCCCN21 (some centres undefined)	/	/	/	.	.	/	/
COC(=O)c1cc2c(c3c4cc(OC)ccc4n(S(=O)(=O)c4cccc(C)c4)c13)C(=O)N(Cc1ccc(C(F)(F)F)cc1)C2	/	/	.	18.2	.	/	.
CCCCc1nnc(NC(=O)c2oc3ccccc3c2C)s1	.	.	.	.	.	.	/
CCOC(=O)c1nn(-c2ccccc2)c(=O)cc1OCC(=O)Nc1cc(C)ccc1OC	.	.	.	48	.	.	.
COc1ccc(-n2c3c(cc(C(=O)Nc4cccc(C)n4)c2=O)C(=O)CC(C)(C)C3)cc1	.	.	.	33	.	.	.
Cc1noc(C)c1S(=O)(=O)N1CCCc2nc(-c3ccccc3)ccc21	/	/	.	.	.	/	/
CCC(NC(=O)Cn1c(-c2ccccc2)cc(C(C)=O)c1C)c1ccccc1 (centres undefined)	/	/	/	.	.	/	/
CCN1C(=O)[C@H]2[C@@H](c3ccc(-c4cc(C(C)=O)cs4)cc3)N3CCCC[C@@]3(C(=O)OC)[C@H]2C1=O	.	.	.	30.4	.	.	20.6
